Test results from PubChem BioAssay (NCI).
Compounds without any hit were thinned out: in the full panel of roughly 79,000, 15% have a hit. Calls of active or inactive are those of the source. Cut-off read from the data, not from the text of the source: active = growth inhibition above about 70%; inactive = the rest.

Experiments:
[1] = NCI Yeast Anticancer Drug Screen. Data for the rad50 strain (AID 155);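 note: 0% = growth of vehicle-only cultures of the same strain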; conditions: S. cerevisiae rad50 strain growth inhibition, hits give high values
Summary of the method: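 Yeast carrying a defined DNA repair defect were exposed to test compounds, and growth was compared with vehicle-treated controls to give percent inhibition.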

[2] = NCI Yeast Anticancer Drug Screen. Data for the mec2-1 strain (AID 157); conditions: S. cerevisiae mec2-1 strain, hits give high values
Summary of the method: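 Growth inhibition is read against vehicle-treated controls after compound exposure of the mec2-1 yeast strain, which is defective in DNA damage repair or cell cycle control.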

[3] = NCI Yeast Anticancer Drug Screen. Data for the sgs1 mgt1 strain (AID 161);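 note: 0% = growth of cultures given vehicle only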; conditions: S. cerevisiae sgs1 mgt1 strain, hits give high values
Summary of the method: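 Yeast cells carrying a defined DNA-repair defect were exposed to test compounds. Growth inhibition was measured relative to vehicle-treated controls.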

[4] = NCI Yeast Anticancer Drug Screen. Data for the cln2 rad14 strain (AID 165);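 note: 0% = growth equal to vehicle treated cultures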; conditions: S. cerevisiae cln2 rad14 strain, hits give high values
Summary of the method: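 Growth inhibition, relative to vehicle-treated controls, is the read-out. The test organism is a yeast strain with defined genetic alterations, cln2 rad14.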

[5] = NCI Yeast Anticancer Drug Screen. Data for the bub3 strain (AID 167); conditions: S. cerevisiae bub3 mutant strain, hits give high values
Summary of the method: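 Compounds were applied to a genetically altered yeast strain carrying a cell-cycle control defect. Growth inhibition was scored against vehicle-treated controls.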

[6] = NCI Yeast Anticancer Drug Screen. Data for the mlh1 rad18 strain (AID 175); conditions: S. cerevisiae mlh1 rad18 strain growth inhibition, hits give high values
Summary of the method: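 Cells of a genetically altered yeast strain, deficient in DNA damage repair, were treated with compound. Their growth was then compared with that of vehicle-treated cultures to give inhibition.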

[7] = at 5.0 µM (retest, dose inferred, filed as 0.5)
[8] = at 50.0 µM (retest, dose inferred, filed as 5.0)

Measured: growth inhibition

Cc1cc(Cl)n2c(nc3ccccc32)c1C#N
inactive: [1]; [7] 13% | [2]; [7] 23% | [3]; [7] 16% | [4]; [7] 2% | [5]; [7] 18% | [6]; [7] 28%
active: [1]; [8] 90% | [1]; at 50.0 µM 98.2% | [2]; [8] 97% | [2]; at 50.0 µM 98.5% | [3]; [8] 94% | [3]; at 50.0 µM 99% | [4]; [8] 89% | [4]; at 50.0 µM 96.8% | [5]; [8] 92% | [5]; at 50.0 µM 98% | [6]; [8] 94% | [6]; at 50.0 µM 98.3%

c1ccc2cc3nc4ccccc4nc3cc2c1
inactive: [1]; [7] 44% | [2]; [7] 21% | [2]; [8] 38% | [2]; at 50.0 µM 51.4% | [3]; [7] 13% | [3]; [8] 22% | [3]; at 50.0 µM 20.9% | [4]; [7] 15% | [4]; [8] 38% | [5]; [7] 42% | [5]; [8] 57% | [5]; at 50.0 µM 68.3% | [6]; [7] 25% | [6]; [8] 58%
active: [1]; [8] 82% | [1]; at 50.0 µM 87.9% | [4]; at 50.0 µM 70.1% | [6]; at 50.0 µM 73%

COC(=O)c1ccc(C)cc1CC1Cc2cc(C)ccc2C1=O (stereo not given)
active: [3]; at 50.0 µM 73.9% | [4]; at 50.0 µM 71.8% | [6]; [8] 85% | [6]; at 50.0 µM 70.7%
inactive: [1]; [7] 5% | [1]; [8] 54% | [1]; at 50.0 µM 36.1% | [2]; [7] -21% | [2]; [8] 56% | [2]; at 50.0 µM 56.1% | [3]; [7] -31% | [3]; [8] 68% | [4]; [7] 21% | [4]; [8] 53% | [5]; [7] -34% | [5]; [8] 49% | [5]; at 50.0 µM 64.2% | [6]; [7] -12%

O=C(N=Nc1cccc(Cl)c1)NNc1cccc(Cl)c1
active: [1]; [8] 98% | [1]; at 50.0 µM 85.8% | [2]; [8] 99% | [2]; at 50.0 µM 90.6% | [3]; [8] 91% | [3]; at 50.0 µM 83.2% | [4]; [8] 99% | [4]; at 50.0 µM 83.5% | [5]; [8] 99% | [5]; at 50.0 µM 86.3% | [6]; [8] 98% | [6]; at 50.0 µM 85.4%
inactive: [1]; [7] 12% | [2]; [7] -11% | [3]; [7] -9% | [4]; [7] 26% | [5]; [7] -24% | [6]; [7] -6%

O=C1/C(=C\c2ccc(Cl)cc2Cl)Sc2scc(-c3ccc(O)c(O)c3)[n+]21
active: [1]; at 50.0 µM 86.2% | [2]; at 50.0 µM 76.9% | [3]; [8] 71% | [3]; at 50.0 µM 97.8% | [4]; [8] 71% | [5]; [8] 81% | [5]; at 50.0 µM 85.7% | [6]; at 50.0 µM 91.8%
inactive: [1]; [7] 18% | [1]; [8] 55% | [2]; [7] 6% | [2]; [8] 67% | [3]; [7] 15% | [4]; [7] 1% | [4]; at 50.0 µM 46.5% | [5]; [7] -10% | [6]; [7] 28% | [6]; [8] 68%

C#CCNC1=CC(=O)CCC1
inactive: [1]; [7] -14% | [1]; [8] 16% | [1]; at 50.0 µM -12.1% | [2]; [7] 0% | [2]; [8] -1% | [2]; at 50.0 µM 9.55% | [3]; [7] -3% | [3]; [8] -10% | [3]; at 50.0 µM -4.55% | [4]; [7] 17% | [4]; [8] 6% | [4]; at 50.0 µM 58.5% | [5]; [7] 14% | [5]; [8] -13% | [5]; at 50.0 µM 35.5% | [6]; [7] -4% | [6]; [8] 1% | [6]; at 50.0 µM 17.6%

Cc1ccc2c(c1)CSCCO2
inactive: [4]; [7] 50%
active: [1]; [7] 86% | [1]; [8] 99% | [1]; at 50.0 µM 99.3% | [2]; [7] 87% | [2]; [8] 100% | [2]; at 50.0 µM 99.7% | [3]; [7] 87% | [3]; [8] 99% | [3]; at 50.0 µM 99.5% | [4]; [8] 100% | [4]; at 50.0 µM 99.3% | [5]; [7] 90% | [5]; [8] 99% | [5]; at 50.0 µM 99.5% | [6]; [7] 92% | [6]; [8] 99% | [6]; at 50.0 µM 99.5%

CCN(CC)c1ccc(NC(C(=O)c2ccccc2)c2ccc3c(c2)OCO3)cc1 (stereo not given)
inactive: [1]; [7] -23% | [1]; [8] -26% | [1]; at 50.0 µM 27.2% | [2]; [7] -3% | [2]; [8] 5% | [2]; at 50.0 µM 32.7% | [3]; [7] -23% | [3]; [8] 14% | [3]; at 50.0 µM 46.1% | [4]; [7] -1% | [4]; [8] -10% | [4]; at 50.0 µM -8.35% | [5]; [7] 3% | [5]; [8] 14% | [5]; at 50.0 µM 25.9% | [6]; [7] -4% | [6]; [8] 12% | [6]; at 50.0 µM 42.5%

OCCc1cccc2ccc3ccccc3c12
active: [1]; at 50.0 µM 85.9% | [2]; at 50.0 µM 92.8% | [3]; at 50.0 µM 94.2% | [4]; at 50.0 µM 88.2% | [5]; at 50.0 µM 90.4% | [6]; at 50.0 µM 91.8%
inactive: [1]; [7] 0% | [1]; [8] 62% | [2]; [7] -1% | [2]; [8] 55% | [3]; [7] -4% | [3]; [8] 59% | [4]; [7] -1% | [4]; [8] 59% | [5]; [7] 1% | [5]; [8] 66% | [6]; [7] 2% | [6]; [8] 66%

Cc1c(O)c2c(c(O)c1Br)C(=O)C=CC2=O
active: [1]; [7] 88% | [1]; [8] 96% | [1]; at 50.0 µM 70.8% | [2]; [7] 93% | [2]; [8] 98% | [2]; at 50.0 µM 90.5% | [3]; [7] 74% | [3]; [8] 98% | [3]; at 50.0 µM 90.5% | [4]; [8] 97% | [4]; at 50.0 µM 87.3% | [5]; [7] 98% | [5]; [8] 98% | [5]; at 50.0 µM 89.1% | [6]; [7] 96% | [6]; [8] 97% | [6]; at 50.0 µM 90.8%
inactive: [4]; [7] 49%
